Tests used:
Assay type in all cases: functional
[1] = system: Plasmodium falciparum; assay: GSK_TCMDC: Inhibition of Plasmodium falciparum 3D7 in whole red blood cells, using parasite LDH activity as an index of growth. Test compounds present at 2uM
[2] = system: Plasmodium falciparum; assay: GSK_TCMDC: Inhibition of Plasmodium falciparum Dd2 in whole red blood cells, using parasite LDH activity as an index of growth. Test compounds present at 2uM
[3] = system: HepG2; assay: GSK_TCMDC: Percent inhibition of human HepG2 cell line. Test compounds present at 10uM.

Row | SMILES | Inhibition [1] | Inhibition [2] | Inhibition [3]
1 | CCN(CC)CCN(Cc1ccc(-c2ccc(C(F)(F)F)cc2)cc1)C(=O)Cn1c(CCc2cccc(F)c2F)nc(=O)c2cc(C)ccc21.O=C(O)C(O)C(O)C(=O)O | 95% | 43% | 19%
2 | CNC(=O)c1cnc(Nc2ccc(N3CCOCC3)cc2)nc1Nc1cccc(O)c1.O=C(O)C(F)(F)F | 90% | 78% | 23%
3 | CC(C)CNCc1cccc(-c2cccc(CN(CCCN3CCN(C)CC3)C(=O)/C=C/c3ccccc3)c2)c1.O=C(O)C(F)(F)F | 90% | 88% | 44%
4 | CS(=O)(=O)c1ccc(-c2nc(NCC3CCCCC3)cc(C(F)(F)F)n2)cc1 | 83% | 76% | 0%
5 | Oc1ccc(Br)cc1-c1nc2ccc(Cl)cc2nc1-c1cc(Br)ccc1O | 100% | 64% | 0%
6 | CN(C)Cc1ccc(-c2cccc(NC(=O)c3ccc(Cl)cc3)c2)cc1.O=C(O)C(F)(F)F | 94% | 13% | 24%
7 | CCOC(=O)c1c(C)n(-c2ccccc2)c2ccc(O)cc12 | 100% | 87% | 0%
8 | COCn1ccc2c3c(N)nc(N)nc3ccc21 | 88% | 1% | 63%
9 | COc1ccccc1Cc1c(C)nc2nc(N)nc(N)c2c1C.Cl | 96% | 2% | 69%
10 | NC(=O)c1ccc(C(=O)Nc2cccc(-c3cccc(-c4nc5cc(C(F)(F)F)ccc5[nH]4)c3)c2)cc1 | 100% | 36% | 63%
11 | CCOC(=O)c1ccc(Nc2cc(Nc3ccc(C(=O)OCC)cc3)nc(C)n2)cc1 | 99% | 33% | 4%
12 | CCC(C)CN1CCCN(c2ccc(NC(=O)c3cccs3)cc2)CC1.O=C(O)C(F)(F)F (centres undefined) | 91% | 95% | 4%
13 | Cc1noc(C)c1-c1ccc2c(Nc3ccc(Cl)cc3)c(C(N)=O)cnc2c1.Cl | 94% | 67% | 9%
14 | COc1ccc(CNCc2ccc(-c3ccc(-c4nc5cccc(C)c5[nH]4)cc3)cc2)cc1.O=C(O)C(F)(F)F | 100% | 97% | 53%
15 | Cc1cc(N2CCCC2)nc(NC(=N)Nc2cccc(C(F)(F)F)c2)n1 | 100% | 100% | 33%
16 | c1ccc(Oc2ccc(Nc3ccnc4cc(-c5ccc(CNCCN6CCOCC6)o5)ccc34)cc2)nc1 | 100% | 100% | 0%
17 | Cn1cncc1C(=O)Nc1cccc(-c2cccc(-c3nc4cc(C(F)(F)F)ccc4[nH]3)c2)c1 | 100% | 99% | 38%
18 | O=C(Cn1c(CCc2cccc(F)c2F)nc(=O)c2ccccc21)N(CCCN1CCCC1)Cc1ccc(-c2ccc(C(F)(F)F)cc2)cc1.O=C(O)C(O)C(O)C(=O)O | 100% | 80% | 54%
19 | COc1ccc(CNC2CCN(C)CC2)cc1-c1ccc(S(=O)(=O)NC2CCC2)s1.O=C(O)C(F)(F)F | 100% | 94% | 32%
20 | COc1ccc(CCNc2ccnc3cc(Cl)ccc23)cc1OC.Cl | 100% | 92% | 4%

Row | SMILES | Inhibition [1] | Inhibition [2] | Inhibition [3]
21 | CC(=O)Nc1ccc(CNCCc2ccc(NC(=O)c3cc(Cl)cc(Cl)c3)cc2)cc1 | 100% | 31% | 10%
22 | Cc1cccc(-c2ccc(CNC3CCN(CC4Cn5c(=O)ccc6ccc(F)c4c65)CC3)cn2)c1.O=C(O)C(F)(F)F (centres undefined) | 90% | 2% | 0%
23 | Cc1cc(Nc2ccc(OCc3ccccc3Cl)cc2)c2cc(Cl)ccc2n1.Cl | 100% | 58% | 33%
24 | COc1cccc(C(=O)Nc2nc3c(s2)CCN(Cc2ccccc2N2CCNCC2)CC3)c1.O=C(O)C(F)(F)F | 89% | 11% | 7%
25 | COc1ccc2nccc([C@@H](O)CN3CCC(NC(=O)/C=C/c4cc([N+](=O)[O-])ccc4OC)CC3)c2c1 | 99% | 76% | 12%
26 | O=C(Nc1ccccc1)c1nn(CCCN2CCC(N3CCCC3)CC2)cc1-c1ccc(Cl)c(Cl)c1 | 100% | 98% | 31%
27 | O=S1(=O)NC2(CCN(CCc3ccc(Cl)cc3)CC2)Nc2cc(F)cc(F)c21 | 86% | 5% | 7%
28 | Cc1cc(NCCC(=O)NCCOc2ccccc2)nc(NCc2ccccc2C)n1.O=C(O)C(F)(F)F | 92% | 29% | 17%
29 | FC(F)(F)Oc1ccc(Nc2cc(-c3ccncc3)nc(-c3cccnc3)n2)cc1 | 94% | 52% | 24%
30 | COCCCN=C(S)NN=C(C)c1ccccn1 | 100% | 99% | 55%
31 | Cc1cc(N[C@@H](Cc2ccccc2)C(=O)NCc2cccc(F)c2)nc(NCC2CCCCC2)n1.O=C(O)C(F)(F)F | 100% | 42% | 43%
32 | CC1CN(Cc2cccc(F)c2)CCN1c1ccc(NC(=O)c2ccc(F)cc2)cc1.O=C(O)C(F)(F)F (centres undefined) | 96% | 92% | 0%
33 | Cc1ccc(NC(=O)c2ccc(CN3CCCN(Cc4cccc(O)c4)CC3)cc2)cc1.O=C(O)C(F)(F)F | 90% | 31% | 39%
34 | COc1ccc2c(c1)c(C1CCN(CCCCNC(=O)c3ccc(-c4ccc(C(F)(F)F)cc4)cc3)CC1)cn2C(C)C | 99% | 21% | 26%
35 | COc1ccc2nccc([C@@H](O)CN3CCC(NC(=O)/C=C/c4ccc(Cl)c(C(F)(F)F)c4)CC3)c2c1 | 100% | 89% | 11%
36 | CO/C(=C\C=C\c1cc2cc(Cl)c(Cl)cc2[nH]1)C(=O)NCCCN1CCN(c2ccncc2)CC1 | 98% | 96% | 12%
37 | Clc1nc2ccccn2c1C=Cc1ccc2ccccc2n1 | 86% | 75% | 0%
38 | CCC[C@@H]([C@@H](CC1CCC(C)CC1)C(=O)N[C@@H](CO)C(=O)Nc1nccs1)N(O)C=O (some centres undefined) | 100% | 84% | 0%
39 | COc1cc(N(C)Cc2cnc3nc(N)nc(N)c3n2)cc(OC)c1OC | 95% | 2% | 32%
40 | O=C(O)C(F)(F)F.c1cc(CN2CCCCC2)cc(-c2ccc(-c3nc4ccccc4[nH]3)cc2)c1 | 100% | 88% | 9%

Row | SMILES | Inhibition [1] | Inhibition [2] | Inhibition [3]
41 | Cn1cc(CCNc2ccnc(N3CCC(c4ncc[nH]4)CC3)n2)c2ccccc21 | 92% | 5% | 12%
42 | CCCCCCNC(=N)c1ccc(OCCCCCOc2ccc(C(=N)NCCCCCC)cc2)cc1.Cl | 97% | 98% | 55%
43 | N#Cc1ccc(NC(=O)Nc2ccc(OC(F)(F)F)cc2)cc1 | 98% | 91% | 43%
44 | CCOC(=O)c1ccc(N(CCCN(CCCN(c2ccc(C(=O)OCC)cc2)S(=O)(=O)c2ccc(C)cc2)CCc2ccc(O)cc2)S(=O)(=O)c2ccc(C)cc2)cc1 | 96% | 74% | 0%
45 | CCOC(=O)C(C)(C)Oc1ccc(C(=C2CC(C)(C)CC(C)(C)C2)c2ccc(O)cc2)cc1 | 92% | 78% | 0%
46 | Cc1cccc2nc(-c3ccc(-c4ccc(NC(=O)Nc5ccsc5)cc4)cc3)[nH]c12 | 100% | 70% | 49%
47 | C=CCc1cc(OC)ccc1OCCCOc1c(C)nc(N)nc1N.Cl | 92% | 97% | 67%
48 | CC(Sc1nc(-c2ccccc2)c(-c2ccccc2)o1)C(=O)NC1CC1 (centres undefined) | 94% | 91% | 13%
49 | CC(=O)c1ccc(-c2ccc(C(=O)NCCCCN3CCC(c4ccc5c(c4OCC(N)=O)CCCC5)CC3)cc2)s1 | 90% | 4% | 26%
50 | CN1CCN(c2cc(-c3cccc(C(F)(F)F)c3)nc(-c3ccncc3)n2)CC1 | 100% | 98% | 38%
51 | CCOc1ccc(N2CCN(CCCCNC(=O)c3ccc(NC(=O)c4ccc(Cl)cc4)cc3)CC2)c(OCC)c1 | 100% | 65% | 36%
52 | O=C(NC(=S)Nc1cc(C(F)(F)F)cc(C(F)(F)F)c1)c1ccc(Cl)cc1 | 96% | 99% | 31%
53 | Cc1cc(NCCc2ccccc2)nc(NC(=N)Nc2ccc(Cl)cc2)n1 | 100% | 100% | 7%
54 | Cc1nc(-c2nc(NCc3ccc4c(c3)OCO4)ncc2-c2ccsc2)sc1C | 97% | 77% | 7%
55 | Cc1nc(-c2nc(NCc3ccccn3)ncc2-c2ccsc2)sc1C | 92% | 87% | 0%
56 | CCC(C)NS(=O)(=O)c1ccc2nc(Nc3ccc(C)c(Cl)c3)n([C@H](C)C(C)(C)C)c2c1 (some centres undefined) | 98% | 100% | 8%
57 | Cc1cc(CNCC2CCC(CNCCCc3ccccc3)CC2)ccc1O (centres undefined) | 100% | 0% | 25%
58 | Cl.O=C(Nc1ccc(C(=O)OCC2CCCN3CCCCC23)cc1)c1ccc(Cl)c(Cl)c1 (centres undefined) | 99% | 37% | 20%

— ChEMBL document CHEMBL1157539, “Thousands of chemical starting points for antimalarial lead identification” (Nature, 2010)
